Calls of active or inactive are those of the source. Rule for the calls: active = hit-call score of the fitted dose curve at least 0.9, where 1 is the maximum; inactive = score below 0.9.

Read-out in one assay: Tissue plasminogen activator (tPA), PLAT (gene 5327)
Briefly: BSK_BE3C_tPA: BioMAP Diversity Plus: BE3C Assay for Tissue plasminogen activator (tPA) Biomarker Activity (AID 2283041).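 For outcome: tPA level quantified by ELISA one day after compound addition.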 The conditions noted are these: primary human bronchial epithelial cells; actives raise or lower the signal. The procedure, abridged: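 Human primary bronchial epithelial cells were dosed with chemical and tPA biomarker levels measured by ELISA 24 hours later. Activity was fitted bidirectionally against DMSO as negative control and baseline.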
As to `Cc1ccc2nc3sc(=O)sc3nc2c1`, the outcome was inactive.
The same measure, in the same setting: as for `OC(Cc1ccccc1Cl)(Cn1cncn1)C1(Cl)CC1` (stereo unspecified), the entry is “inactive”; as for `Cc1ccccc1OP(=O)(Oc1ccccc1)Oc1ccccc1`, “inactive”.
With `O=[N+]([O-])c1cccc2ccccc12`, the result was inactive.
As to `Oc1c(Cl)cc(Cl)cc1Cl`, the outcome was inactive.
The same measure, in the same setting: as for `CCOC(=O)CCN(SN(C)C(=O)Oc1cccc2c1OC(C)(C)C2)C(C)C`, the entry is “inactive”.
Broadly, the AC50 is the midpoint of the concentration-response curve, whichever way the signal moves. As for `OC(Cc1ccccc1Cl)(Cn1[nH]cnc1=S)C1(Cl)CC1` (stereo unspecified), the AC50 was 20 µM (active).
`CCOP(=O)(OCC)SCCSCC`: the outcome was inactive.
Regarding `N#CCCC(Br)(C#N)CBr` (stereo unspecified), the concentration at half-maximal activity (AC50) is 9.86 µM (active).
Still for that read-out and setting: under `Cc1cc(C(C)(C)c2ccc(O)c(C)c2)ccc1O` stands 15.2 µM (active).
Regarding `O=C(O)COc1cc(Cl)c(Cl)cc1Cl`, the outcome was inactive.
As for `O=[N+]([O-])c1ccc(Nc2ccccc2)cc1`, the outcome was inactive.
For the molecule `Cc1ccccc1OP(=O)(Oc1ccccc1C)Oc1ccccc1C`, the AC50 is 7.43 µM (active).
For the molecule `CCOC(=O)C(SP(=S)(OC)OC)c1ccccc1` (stereo unspecified), the result was inactive.
The same measure, in the same setting: as for `CC(C)(C)c1cc([N+](=O)[O-])cc(C(C)(C)C)c1O`, the entry is “inactive”; as for `CC1(C)[C@H](C(=O)O[C@H](C#N)c2cccc(Oc3ccccc3)c2)[C@@H]1/C=C(\Cl)C(F)(F)F`, “inactive”.
Turning to `c1ccc(-c2cccc(-c3ccccc3)c2)cc1`, the half-maximal activity concentration (AC50) is 6.98 µM (active).
On the same count and under the same terms, under `Cc1ccc(OP(=O)(Oc2ccc(C)cc2C)Oc2ccc(C)cc2C)c(C)c1` stands 3.86 µM (active).
`CC(C)(C)c1ccccc1O`: the outcome was inactive.
As to `O=S(=O)(C(Cl)(Cl)Cl)C(Cl)(Cl)Cl`, the AC50 is 4.81 µM (active).
As for `C=CC(Cl)CCl` (stereo unspecified), the result was inactive.
`CCOP(=O)(OCC)OC(=CCl)c1ccc(Cl)cc1Cl`: the outcome was inactive.
Same read-out and setting: as for `COc1ccccc1N`, the entry is “inactive”; as for `CCN(CC)C(=O)C(Cl)=C(C)OP(=O)(OC)OC`, “inactive”; as for `CC(C=O)Cc1ccc2c(c1)OCO2` (stereo unspecified), “inactive”.
Same read-out and setting: under `OCCN(CCO)CCO` stands “inactive”.
Take `[Cl][Sn]([c]1ccccc1)([c]1ccccc1)[c]1ccccc1`: the AC50 is 0.0792 µM (active).
Regarding `C#CCOC(=O)/C=C(C)/C=C/CC(C)CCCC(C)C` (stereo unspecified), the result was inactive.
Regarding `CN(C)C(=S)S`, the AC50 was 9.34 µM (active).
On the same count and under the same terms, under `CC(C)=CC1C(C(=O)OCc2cccc(Oc3ccccc3)c2)C1(C)C` (stereo unspecified) stands 9.82 µM (active).
Turning to `CCOP(=S)(OCC)OP(=S)(OCC)OCC`, the outcome was inactive.
On the same count and under the same terms, under `O=S(=O)(c1ccc(Cl)cc1)c1cc(Cl)c(Cl)cc1Cl` stands “inactive”.
Still for that read-out and setting: under `Cc1cc(C)cc(C)c1` stands “inactive”.

Read-out in a further assay: Interleukin-8 (IL8), CXCL8 (gene 3576)
The experiment in a line: BSK_CASM3C_IL8: BioMAP Diversity Plus: CASM3C Assay for Interleukin-8 (IL8) Biomarker Activity (AID 2283042).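 Note: IL-8 protein level quantified by ELISA.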 The conditions noted are these: primary human coronary artery smooth muscle cells; actives raise or lower the signal.
For `Cc1ccc2nc3sc(=O)sc3nc2c1`, the result was inactive.
The same measure, in the same setting: under `OC(Cc1ccccc1Cl)(Cn1cncn1)C1(Cl)CC1` (stereo unspecified) stands “inactive”; under `Cc1ccccc1OP(=O)(Oc1ccccc1)Oc1ccccc1`, “inactive”; under `O=[N+]([O-])c1cccc2ccccc12`, “inactive”.
Same read-out and setting: as for `Oc1c(Cl)cc(Cl)cc1Cl`, the entry is “inactive”; as for `CCOC(=O)CCN(SN(C)C(=O)Oc1cccc2c1OC(C)(C)C2)C(C)C`, “inactive”.
Same read-out and setting: as for `OC(Cc1ccccc1Cl)(Cn1[nH]cnc1=S)C1(Cl)CC1` (stereo unspecified), the entry is “inactive”; as for `CCOP(=O)(OCC)SCCSCC`, “inactive”.
Regarding `N#CCCC(Br)(C#N)CBr` (stereo unspecified), the AC50 was 20 µM (active).
Consider `Cc1cc(C(C)(C)c2ccc(O)c(C)c2)ccc1O`, for which the outcome was inactive.
Regarding `O=C(O)COc1cc(Cl)c(Cl)cc1Cl`, the result was inactive.
Same read-out and setting: as for `O=[N+]([O-])c1ccc(Nc2ccccc2)cc1`, the entry is “inactive”; as for `Cc1ccccc1OP(=O)(Oc1ccccc1C)Oc1ccccc1C`, “inactive”; as for `CCOC(=O)C(SP(=S)(OC)OC)c1ccccc1` (stereo unspecified), “inactive”.
On the same count and under the same terms, under `CC(C)(C)c1cc([N+](=O)[O-])cc(C(C)(C)C)c1O` stands “inactive”.
For the molecule `CC1(C)[C@H](C(=O)O[C@H](C#N)c2cccc(Oc3ccccc3)c2)[C@@H]1/C=C(\Cl)C(F)(F)F`, the outcome was inactive.
Regarding `c1ccc(-c2cccc(-c3ccccc3)c2)cc1`, the outcome was inactive.
On the same count and under the same terms, under `Cc1ccc(OP(=O)(Oc2ccc(C)cc2C)Oc2ccc(C)cc2C)c(C)c1` stands “inactive”; under `CC(C)(C)c1ccccc1O`, “inactive”.
With `O=S(=O)(C(Cl)(Cl)Cl)C(Cl)(Cl)Cl`, the AC50 was 1.69 µM (active).
Turning to `C=CC(Cl)CCl` (stereo unspecified), the outcome was inactive.
In the case of `CCOP(=O)(OCC)OC(=CCl)c1ccc(Cl)cc1Cl`, the result was inactive.
Still for that read-out and setting: under `COc1ccccc1N` stands “inactive”; under `CCN(CC)C(=O)C(Cl)=C(C)OP(=O)(OC)OC`, “inactive”; under `CC(C=O)Cc1ccc2c(c1)OCO2` (stereo unspecified), “inactive”.
With `OCCN(CCO)CCO`, the outcome was inactive.
For `[Cl][Sn]([c]1ccccc1)([c]1ccccc1)[c]1ccccc1`, the AC50 is 0.499 µM (active).
On to `C#CCOC(=O)/C=C(C)/C=C/CC(C)CCCC(C)C` (stereo unspecified), for which the result was inactive.
On the same count and under the same terms, as for `CN(C)C(=S)S`, the entry is “inactive”.
The same measure, in the same setting: as for `CC(C)=CC1C(C(=O)OCc2cccc(Oc3ccccc3)c2)C1(C)C` (stereo unspecified), the entry is “inactive”.
The same measure, in the same setting: under `CCOP(=S)(OCC)OP(=S)(OCC)OCC` stands “inactive”; under `O=S(=O)(c1ccc(Cl)cc1)c1cc(Cl)c(Cl)cc1Cl`, “inactive”.
In the case of `Cc1cc(C)cc(C)c1`, the outcome was inactive.
